Results taken from PubChem BioAssay (Tox21).
Records with an inconclusive call do not appear. Where a call stands in place of a potency, no number is given. Values without a mark were called inactive. Calls of active or inactive are those of the source. Calls come from the whole dose curve; as a rule, active = well fitted curve in the direction sought with a large enough effect in the repeat runs; inconclusive = weak or mixed curves; inactive = no such curve, though single readings can be large; an effect the other way counts as inactive or inconclusive.

Experiment: qHTS RealTime-Glo MT Cell Viability Assay in HepG2 cells - 32 hour (AID 1224877); note: nearly all actives have a fitted effect of over 55% in size
Details: RealTime-Glo luminescence; series mostly up to 76.8 µM
Summary of the method: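 HepG2 cells (600/well) were dispensed with RealTime-Glo reagents, incubated 5 h at 37 °C, then treated with compounds in DMSO for up to 40 h. Nonlytic NanoLuc luminescence reflecting viable cells was read at each stated time point.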

Row | Structure (SMILES) | outcome | activity change, negative = cytotoxic
1 | NCC1(Cc2noc(=O)[nH]2)CCCCC1 | inactive | –
2 | O=Cc1cc2ccccc2o1 | inactive | –
3 | C[C@]12CCC(=O)C=C1CC[C@H]1[C@@H]3CC[C@](O)(C(=O)CO)[C@@]3(C)C[C@H](O)[C@@]12F | inactive | –
4 | COC(=O)c1ccccc1C(=O)O | inactive | –
5 | OC[C@H]1O[C@@H](O[C@@H]2[C@@H](CO)O[C@](O)(CO)[C@H]2O)[C@H](O)[C@@H](O)[C@H]1O | inactive | –
6 | CCOc1cccc(N)c1 | inactive | –
7 | COC(=O)c1cccc(Cl)c1 | inactive | –
8 | CN(C)C(C)(C)CO | inactive | –
9 | CCCCSCCCC | inactive | –
10 | CCN1CCCC1CN (centres undefined) | inactive | –
11 | Cc1c(NC(=O)c2cccnc2)c(=O)n(-c2ccccc2)n1C | inactive | –
12 | Cc1cc(-c2ccccc2)nnc1NCCN1CCOCC1 | inactive | –
13 | CCOC(CN1CCN(CC(C)C(=O)c2ccccc2)CC1)c1ccccc1 (centres undefined) | – | 0.188% [at 15.8 µM]
14 | CCn1cc(C(=O)O)c(=O)c2cnc(N3CCCC3)nc21 | – | -0.35% [at 6.97 µM]
15 | COP(=O)(O)OP(=O)(O)OC | inactive | –
16 | CC(=O)CC(=O)OC(C)(C)C | inactive | –
17 | COCCc1ccccn1 | inactive | –
18 | CCCC(=O)OC/C=C(\C)CCC=C(C)C | inactive | –
19 | CCC(=O)CC | inactive | –

Row | Structure (SMILES) | outcome | activity change, negative = cytotoxic
20 | Cc1c(N)cccc1Cl | inactive | –
21 | CN(C)CCCCl | inactive | –
22 | O=C(Cn1ccnc1[N+](=O)[O-])NCc1ccccc1 | inactive | –
23 | CC(C)C[C@@H]1[C@H](c2ccccc2)OC(=O)N1CCCN1CCCCCC1 | inactive | –
24 | Cc1cc(C)c(C(=O)O)c(C)c1 | inactive | –
25 | CC(C)(C)NC[C@H](O)COc1cccc2c1CCCC2=O | inactive | –
26 | CC1(C)O[C@H]2CC(=O)OC[C@]23[C@H]2CC[C@@]4(C)[C@H](c5ccoc5)OC(=O)[C@H]5O[C@]54[C@]2(C)C(=O)C[C@@H]13 | inactive | –
27 | C[C@@H](O)C(=O)O | inactive | –
28 | Cc1ccc(C(=O)O)cc1[N+](=O)[O-] | inactive | –
29 | COC(C)(OC)OC | inactive | –
30 | CC/C(C)=N\O[Si](C)(O/N=C(\C)CC)O/N=C(\C)CC | inactive | –
31 | OC1OCCOC1O (centres undefined) | inactive | –
32 | CO/N=C(/C(=O)N[C@@H]1C(=O)N2C(C(=O)[O-])=C(C[n+]3ccn4ncccc43)CS[C@H]12)c1nsc(N)n1 | inactive | –
33 | N#Cc1ccccc1O | inactive | –
34 | OCC1CCC(CO)CC1 (centres undefined) | inactive | –
35 | CC1=C(C(=O)O)N2C(=O)[C@@H](NC(=O)[C@H](N)c3ccccc3)[C@H]2SC1 | inactive | –
36 | COc1ccc(CCO)cc1 | inactive | –
37 | N[C@@H](CSCCCO)C(=O)O | – | 2.25% [at 15.8 µM]

Experiment: A CellTox Green Cytotoxicity Assay to monitor cytotoxicity in HepG2 cells - 24 hour (AID 1224878); note: nearly all actives have a fitted effect of over 45% in size
Details: CellTox Green fluorescence; series mostly up to 76.8 µM
Summary of the method: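 HepG2 cells, 600/well, preincubated 5 h with CellTox Green dye, then exposed to Tox21 compounds in DMSO at 37 C for up to 40 h. Dead-cell DNA fluorescence read at the indicated time point.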

Row | Structure (SMILES) | Potency | cytotoxicity
38 | NCC1(Cc2noc(=O)[nH]2)CCCCC1 | inactive | –
39 | O=Cc1cc2ccccc2o1 | inactive | –
40 | C[C@]12CCC(=O)C=C1CC[C@H]1[C@@H]3CC[C@](O)(C(=O)CO)[C@@]3(C)C[C@H](O)[C@@]12F | inactive | –
41 | COC(=O)c1ccccc1C(=O)O | inactive | –
42 | OC[C@H]1O[C@@H](O[C@@H]2[C@@H](CO)O[C@](O)(CO)[C@H]2O)[C@H](O)[C@@H](O)[C@H]1O | inactive | –
43 | CCOc1cccc(N)c1 | inactive | –
44 | COC(=O)c1cccc(Cl)c1 | inactive | –
45 | CN(C)C(C)(C)CO | inactive | –
46 | CCCCSCCCC | inactive | –
47 | CCN1CCCC1CN (centres undefined) | inactive | –
48 | Cc1c(NC(=O)c2cccnc2)c(=O)n(-c2ccccc2)n1C | inactive | –
49 | Cc1cc(-c2ccccc2)nnc1NCCN1CCOCC1 | inactive | –
50 | CCOC(CN1CCN(CC(C)C(=O)c2ccccc2)CC1)c1ccccc1 (centres undefined) | – | -18.2% [at 15.8 µM]
51 | CCn1cc(C(=O)O)c(=O)c2cnc(N3CCCC3)nc21 | – | 0.605% [at 6.97 µM]
52 | COP(=O)(O)OP(=O)(O)OC | inactive | –
53 | CC(=O)CC(=O)OC(C)(C)C | inactive | –
54 | COCCc1ccccn1 | inactive | –
55 | CCCC(=O)OC/C=C(\C)CCC=C(C)C | inactive | –
56 | CCC(=O)CC | inactive | –

Row | Structure (SMILES) | Potency | cytotoxicity
57 | Cc1c(N)cccc1Cl | inactive | –
58 | CN(C)CCCCl | inactive | –
59 | O=C(Cn1ccnc1[N+](=O)[O-])NCc1ccccc1 | inactive | –
60 | CC(C)C[C@@H]1[C@H](c2ccccc2)OC(=O)N1CCCN1CCCCCC1 | inactive | –
61 | Cc1cc(C)c(C(=O)O)c(C)c1 | inactive | –
62 | CC(C)(C)NC[C@H](O)COc1cccc2c1CCCC2=O | inactive | –
63 | CC1(C)O[C@H]2CC(=O)OC[C@]23[C@H]2CC[C@@]4(C)[C@H](c5ccoc5)OC(=O)[C@H]5O[C@]54[C@]2(C)C(=O)C[C@@H]13 | inactive | –
64 | C[C@@H](O)C(=O)O | inactive | –
65 | Cc1ccc(C(=O)O)cc1[N+](=O)[O-] | inactive | –
66 | COC(C)(OC)OC | inactive | –
67 | CC/C(C)=N\O[Si](C)(O/N=C(\C)CC)O/N=C(\C)CC | inactive | –
68 | OC1OCCOC1O (centres undefined) | inactive | –
69 | CO/N=C(/C(=O)N[C@@H]1C(=O)N2C(C(=O)[O-])=C(C[n+]3ccn4ncccc43)CS[C@H]12)c1nsc(N)n1 | inactive | –
70 | N#Cc1ccccc1O | inactive | –
71 | OCC1CCC(CO)CC1 (centres undefined) | inactive | –
72 | CC1=C(C(=O)O)N2C(=O)[C@@H](NC(=O)[C@H](N)c3ccccc3)[C@H]2SC1 | inactive | –
73 | COc1ccc(CCO)cc1 | inactive | –
74 | N[C@@H](CSCCCO)C(=O)O | – | -17.7% [at 15.8 µM]
